Test results: PubChem BioAssay (NCI)
About 79,000 compounds went through this panel and 15% of them were active in at least one assay; those are over-represented in the sample as a whole. Unmarked numbers belong to inactive results. Calls of active or inactive are those of the source. Rule as the data show it: active = growth inhibition above about 70%; inactive = the rest.

Assay: NCI Yeast Anticancer Drug Screen. Data for the mlh1 strain (AID 171);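 also: 0% = growth of vehicle-treated control cultures of the same strain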
Conditions: S. cerevisiae mlh1 strain growth inhibition, active compounds read high
Method: Growth inhibition of yeast strains with defined genetic alterations is measured as a screen for potential anti-cancer activity. Selected strains with alterations in DNA damage repair or cell cycle control were exposed to compounds and growth inhibition was measured relative to vehicle treated controls. The strain used in this assay is mlh1

| SMILES | growth inhibition (at 1.2 µM) [%] | growth inhibition (at 3.7 µM) [%] | growth inhibition (at 11.0 µM) [%] | growth inhibition (at 33.0 µM) [%] | growth inhibition (at 100.0 µM) |
| --- | --- | --- | --- | --- | --- |
| N#CC(=Nc1ccccc1F)Nc1ccccc1F | -1 | -5 | -6 | -2 | 5% |
| COc1cc(/C=C2\CCC/C(=C\c3ccc(O)c(OC)c3)C2=O)ccc1O | -8 | -2 | -2 | -1 | -2% |
| Cc1cc2c3ccccc3c3ccccc3c2nn1 | 5 | -6 | 0 | 1 | -3% |
| CC(/C=C/c1ccccc1)=N\NC(N)=S | 5 | 19 | 20 | 37 | 58% |
| NC1=NNC2(C(N)=N1)c1ccccc1-c1ccccc12 | 10 | -2 | 3 | 53 | 97% (active) |
| CCCCOCn1c(=O)[nH]c(=O)c2cc(Br)ccc21 | -48 | -48 | -41 | -41 | -62% |
| CC(=O)Nc1ccc(/C=C/[N+](=O)[O-])cc1 | -1 | -6 | 1 | 22 | 96% (active) |
| CCCCOP(=O)(CCCP(=O)(OCCCC)OCCCC)OCCCC | -5 | -2 | 1 | 8 | 91% (active) |
